# Measured values from publication PMC11062922 (Nature Chemical Biology, 2023).
# Read-outs that look alike come from different tables or passages of the source.
# What was measured:
# Set-up in all cases: species or system human, MV4-11 + K-562 + COLO205 + SK-N-BE2 + OVCAR-8
# CDC42BPG = conditions: read-out: apparent Kd, compound concentrations: 100 nM and 1000 nM (sheet 'Samples'), n = 1
# MAPK11 = conditions: read-out: apparent Kd, compound concentrations: 100 nM and 1000 nM (sheet 'Samples'), n = 1
# MAPK14 = conditions: read-out: apparent Kd, n = 1
# MAPKAPK2 = conditions: read-out: apparent Kd, n = 1
# MYLK3 = conditions: read-out: apparent Kd; compound concentrations: 100 nM and 1000 nM (sheet 'Samples'), CATDS: 0.26108904226554702; n = 1
# NLK = conditions: read-out: apparent Kd; compound concentrations: 100 nM and 1000 nM (sheet 'Samples'), CATDS: 0.267890772302949; n = 1
# TNIK = conditions: read-out: apparent Kd; compound concentrations: 100 nM and 1000 nM (sheet 'Samples'), CATDS: 0.264395551516103; n = 1
# TNK2 = conditions: read-out: apparent Kd, n = 1
# FLT4 = conditions: read-out: apparent Kd, n = 1
# PLK1 = conditions: read-out: apparent Kd; compound concentrations: 100 nM and 1000 nM (sheet 'Samples'), CATDS: 0.18184890704530299; n = 1
# RIPK2 = conditions: read-out: apparent Kd, n = 1
# CDC42 = conditions: read-out: apparent Kd, n = 1
# CDK6 = conditions: read-out: apparent Kd, n = 1
# MAP2K1 = conditions: read-out: apparent Kd; compound concentrations: 100 nM and 1000 nM (sheet 'Samples'), CATDS: 0.31550250727948498; n = 1
# CDKL5 = conditions: read-out: apparent Kd, n = 1
# CDK7 = conditions: read-out: apparent Kd; compound concentrations:100 nM and 1000 nM (sheet 'Samples'); n = 1
# ERCC2 = conditions: read-out: apparent Kd; compound concentrations:100 nM and 1000 nM (sheet 'Samples'); n = 1
# FER = conditions: read-out: apparent Kd; compound concentrations:100 nM and 1000 nM (sheet 'Samples'); n = 1
# GAK = conditions: read-out: apparent Kd; compound concentrations:100 nM and 1000 nM (sheet 'Samples'); n = 1
# HSP90B1 = conditions: read-out: apparent Kd; compound concentrations:100 nM and 1000 nM (sheet 'Samples'); n = 1
# CDC7 = conditions: read-out: apparent Kd; compound concentrations:100 nM and 1000 nM (sheet 'Samples'); n = 1
# FN3K = conditions: read-out: apparent Kd; compound concentrations:100 nM and 1000 nM (sheet 'Samples'); n = 1
# ICK = conditions: read-out: apparent Kd; compound concentrations:100 nM and 1000 nM (sheet 'Samples'); n = 1
# MAPK10 = conditions: read-out: apparent Kd; compound concentrations:100 nM and 1000 nM (sheet 'Samples'); n = 1
# CDK10 = conditions: read-out: apparent Kd; compound concentrations:100 nM and 1000 nM (sheet 'Samples'); n = 1
# MAPK9 = conditions: read-out: apparent Kd; compound concentrations:100 nM and 1000 nM (sheet 'Samples'); n = 1
# CDK2 = conditions: read-out: apparent Kd; compound concentrations:100 nM and 1000 nM (sheet 'Samples'); n = 1
# CDK4 = conditions: read-out: apparent Kd; compound concentrations:100 nM and 1000 nM (sheet 'Samples'); n = 1
# ILK = conditions: read-out: apparent Kd; compound concentrations:100 nM and 1000 nM (sheet 'Samples'); n = 1
# OPA1 = conditions: read-out: apparent Kd; compound concentrations:100 nM and 1000 nM (sheet 'Samples'); n = 1
# SMC4 = conditions: read-out: apparent Kd; compound concentrations:100 nM and 1000 nM (sheet 'Samples'); n = 1
# VDAC3 = conditions: read-out: apparent Kd; compound concentrations:100 nM and 1000 nM (sheet 'Samples'); n = 1
# CLK1 = conditions: read-out: apparent Kd; compound concentrations:100 nM and 1000 nM (sheet 'Samples'); n = 1
# GSK3B = conditions: read-out: apparent Kd; compound concentrations:100 nM and 1000 nM (sheet 'Samples'); n = 1
# MERTK = conditions: read-out: apparent Kd; compound concentrations:100 nM and 1000 nM (sheet 'Samples'); n = 1
# PRKCB = conditions: read-out: apparent Kd; compound concentrations: 100 nM and 1000 nM (sheet 'Samples'), CATDS: 6.3755563095046694E-2; n = 1
# PRKCQ = conditions: read-out: apparent Kd; compound concentrations:100 nM and 1000 nM (sheet 'Samples'); n = 1
# RPS6KA6 = conditions: read-out: apparent Kd; compound concentrations:100 nM and 1000 nM (sheet 'Samples'); n = 1
# EGFR = conditions: read-out: apparent Kd; compound concentrations: 100 nM and 1000 nM (sheet 'Samples'), CATDS: 0.39562285113590601; n = 1
# FLT3 = conditions: read-out: apparent Kd; compound concentrations:100 nM and 1000 nM (sheet 'Samples'); n = 1
# MAP3K1 = conditions: read-out: apparent Kd; compound concentrations:100 nM and 1000 nM (sheet 'Samples'); n = 1
# MAP4K5 = conditions: read-out: apparent Kd; compound concentrations:100 nM and 1000 nM (sheet 'Samples'); n = 1
# STK10 = conditions: read-out: apparent Kd; compound concentrations:100 nM and 1000 nM (sheet 'Samples'); n = 1
# HSPE1 = conditions: read-out: apparent Kd; compound concentrations:100 nM and 1000 nM (sheet 'Samples'); n = 1
# IRAK3 = conditions: read-out: apparent Kd; compound concentrations:100 nM and 1000 nM (sheet 'Samples'); n = 1
# PIK3CA = conditions: read-out: apparent Kd; compound concentrations:100 nM and 1000 nM (sheet 'Samples'); n = 1
# PIK3CD = conditions: read-out: apparent Kd; compound concentrations:100 nM and 1000 nM (sheet 'Samples'); n = 1
# PIM1 = conditions: read-out: apparent Kd; compound concentrations:100 nM and 1000 nM (sheet 'Samples'); n = 1
# STK16 = conditions: read-out: apparent Kd; compound concentrations:100 nM and 1000 nM (sheet 'Samples'); n = 1
# PBK = conditions: read-out: apparent Kd; compound concentrations:100 nM and 1000 nM (sheet 'Samples'); n = 1
# [1] = compound concentrations:100 nM and 1000 nM (sheet 'Samples')
compound,measurement,setting,value
Nc1c(C(=O)c2cccc(-c3ccc[n+]([O-])c3)c2)cnn1-c1ccc(F)cc1F [RO1166259-000],potency estimated from few doses,CDC42BPG; CATDS: 0.14684216194917399,1410 nM
same,potency estimated from few doses,MAPK11; CATDS: 0.59050582210334401,10.2 nM
same,potency estimated from few doses,"MAPK14; compound concentrations: 100 nM and 1000 nM (sheet 'Samples'), CATDS: 0.223513912329704",100 nM
same,potency estimated from few doses,"MAPKAPK2; compound concentrations: 100 nM and 1000 nM (sheet 'Samples'), CATDS: 0.33085096444850498",31.2 nM
O=C(Nc1n[nH]c2cc(-c3ccccc3)ccc12)C1CC1 [SB-732941],potency estimated from few doses,CDC42BPG; CATDS: 0.214831425335373,2210 nM
same,potency estimated from few doses,MYLK3,1450 nM
same,potency estimated from few doses,NLK,1380 nM
same,potency estimated from few doses,TNIK,1420 nM
Nc1c(C(=O)c2cccc(CCS(N)(=O)=O)c2)cnn1-c1ccc(F)cc1 [RO1162009-000],potency estimated from few doses,CDC42BPG; CATDS: 0.22426146716058901,1250 nM
same,potency estimated from few doses,MAPK11; CATDS: 0.36528894613698598,500 nM
same,potency estimated from few doses,"MAPKAPK2; compound concentrations: 100 nM and 1000 nM (sheet 'Samples'), CATDS: 0.21813918573992899",1340 nM
same,potency estimated from few doses,"TNK2; compound concentrations: 100 nM and 1000 nM (sheet 'Samples'), CATDS: 0.23701561839687901",1100 nM
COc1cc2nccc(Nc3ccc(OCc4ccc(NC(C)=O)cc4)cc3)c2cc1OC.Cl [GW440135A],potency estimated from few doses,CDC42BPG; CATDS: 0.22924434609497199,1070 nM
same,potency estimated from few doses,"FLT4; compound concentrations: 100 nM and 1000 nM (sheet 'Samples'), CATDS: 0.57222186491760196",185 nM
same,potency estimated from few doses,PLK1,2130 nM
same,potency estimated from few doses,"RIPK2; compound concentrations: 100 nM and 1000 nM (sheet 'Samples'), CATDS: 0.227728306624736",1090 nM
COc1ccc(-c2nn3ncccc3c2-c2ccnc(Nc3cccc(C(F)(F)F)c3)n2)cc1 [GW827105X],potency estimated from few doses,CDC42BPG; CATDS: 1,1920 nM
Cc1ccc(NC(=O)c2ccc(Cl)c(Cl)c2)cc1-c1ccc(C(=O)Nc2ccncc2)cc1 [GSK1398460A],potency estimated from few doses,CDC42BPG; CATDS: 1,1100 nM
CCn1c(-c2ccccn2)nc2cnccc21 [SB-736398],potency estimated from few doses,"CDC42; compound concentrations: 100 nM and 1000 nM (sheet 'Samples'), CATDS: 0.328417840290395",1930 nM
same,potency estimated from few doses,"CDK6; compound concentrations: 100 nM and 1000 nM (sheet 'Samples'), CATDS: 0.35899533679328099",1630 nM
same,potency estimated from few doses,MAP2K1,2100 nM
COc1ccc(Nc2nccc(N3CCC(NC(=O)Nc4cccc(C(C)=O)c4)C3)n2)cc1 (stereo not drawn) [GSK1379731A],potency estimated from few doses,"CDC42; compound concentrations: 100 nM and 1000 nM (sheet 'Samples'), CATDS: 0.48931368679936299",1580 nM
same,potency estimated from few doses,"CDKL5; compound concentrations: 100 nM and 1000 nM (sheet 'Samples'), CATDS: 0.51116349982272002",1450 nM
COC(=O)c1cccc(NC(=O)NCCNc2ccnc(Nc3ccc(F)cc3)n2)c1 [GSK1379883A],potency estimated from few doses,"CDC42; compound concentrations: 100 nM and 1000 nM (sheet 'Samples'), CATDS: 1",1560 nM
Cc1ccc2c(-c3ccnc(Nc4ccc(C(F)(F)F)cc4)n3)cnn2n1 [GW819776X],potency estimated from few doses,CDC42; [1],1650 nM
same,potency estimated from few doses,CDK7,1750 nM
same,potency estimated from few doses,ERCC2,898 nM
same,potency estimated from few doses,FER,1180 nM
same,potency estimated from few doses,GAK,1400 nM
same,potency estimated from few doses,HSP90B1,99.9 nM
same,potency estimated from few doses,TNK2; [1],1050 nM
COc1cc2ncnc(Nc3cccc(Br)c3)c2cc1OC.Cl [GI230329A],potency estimated from few doses,CDC7,2060 nM
same,potency estimated from few doses,FN3K,2150 nM
same,potency estimated from few doses,GAK,319 nM
same,potency estimated from few doses,ICK,1370 nM
same,potency estimated from few doses,MAPK10,956 nM
same,potency estimated from few doses,RIPK2; [1],1140 nM
FC(F)(F)c1cc(Nc2nccc(-c3c(-c4ccc(Cl)cc4)nn4ncccc34)n2)ccc1Cl [GW829351X],potency estimated from few doses,CDK10,1110 nM
same,potency estimated from few doses,CDK6; [1],1600 nM
same,potency estimated from few doses,HSP90B1,114 nM
same,potency estimated from few doses,MAPK9,1950 nM
O=C(Nc1n[nH]c2nc(-c3nccs3)c(Br)cc12)C1CC1 [SB-742251],potency estimated from few doses,CDK2,1640 nM
same,potency estimated from few doses,CDK4,1480 nM
same,potency estimated from few doses,ILK,2010 nM
same,potency estimated from few doses,OPA1,1520 nM
same,potency estimated from few doses,SMC4,1950 nM
same,potency estimated from few doses,VDAC3,2000 nM
Cl.Cn1cc(C2=C(c3cn(CCCN)c4ccccc34)C(=O)NC2=O)c2ccccc21 [RO0317549-002],potency estimated from few doses,CDK4,1650 nM
same,potency estimated from few doses,CDKL5; [1],2060 nM
same,potency estimated from few doses,CLK1,1850 nM
same,potency estimated from few doses,GSK3B,115 nM
same,potency estimated from few doses,ICK,109 nM
same,potency estimated from few doses,MERTK,1370 nM
same,potency estimated from few doses,PRKCB,606 nM
same,potency estimated from few doses,PRKCQ,566 nM
same,potency estimated from few doses,RPS6KA6,44.1 nM
CS(=O)(=O)CCNCc1ccc(-c2ccc3ncnc(Nc4ccc(OCc5cccc(C(F)(F)F)c5)cc4)c3c2)o1.Cl [GW567808A],potency estimated from few doses,EGFR,995 nM
same,potency estimated from few doses,FLT3,1430 nM
COc1cc2ncn(-c3cc(O[C@@H](C)c4ccccc4Cl)c(C(N)=O)s3)c2cc1OC [GSK237700A],potency estimated from few doses,FLT4; [1],1530 nM
same,potency estimated from few doses,MAP3K1,1500 nM
same,potency estimated from few doses,MAP4K5,2080 nM
same,potency estimated from few doses,STK10,1820 nM
O=C(Nc1n[nH]c2nc(-c3ccccc3)ccc12)C1CC1 [SB-708999],potency estimated from few doses,HSPE1,296 nM
O=C(Nc1n[nH]c2nc(-c3ccccc3)c(Br)cc12)C1CC1 [SB-708998],potency estimated from few doses,IRAK3,1410 nM
same,potency estimated from few doses,MAPK14; [1],1640 nM
same,potency estimated from few doses,PIK3CA,245 nM
same,potency estimated from few doses,PIK3CD,187 nM
same,potency estimated from few doses,PIM1,1280 nM
same,potency estimated from few doses,STK16,1890 nM
FC(F)(F)c1ccccc1-c1cc(-c2c[nH]nc2-c2ccccn2)ccn1 [GW679396X],potency estimated from few doses,MAPK14; [1],845 nM
same,potency estimated from few doses,MAPKAPK2; [1],941 nM
C[C@@H]1CCN(C(=O)CO)C[C@@H]1N(C)c1ncnc2[nH]ccc12 [PFE-PKIS_34],potency estimated from few doses,PBK,1930 nM
